Inconclusive results are not listed. A call without a number means that no potency is given here. Unmarked numbers belong to inactive results. Activity calls are given as the source filed them. Calls come from the whole dose curve; as a rule, active = well fitted activation curve with a large enough effect in the repeat runs; inconclusive = weak or mixed curves; inactive = flat fitted curve, though single readings scatter.
Experiment: A CellTox Green Cytotoxicity Assay to monitor cytotoxicity in HepG2 cells - 40 hour (AID 1224879); note: nearly all actives have a fitted effect of over 40% in size
Details: CellTox Green fluorescence; series mostly up to 76.8 µM
Text: National Center for Advancing Translational Sciences [NCATS]
NIH Chemical Genomics Center [NCGC]
U.S. Environmental Protection Agency [EPA]
National Institutes of Environmental Health Sciences [NIEHS]
National Toxicology Program [NTP]
Cell-based models are critical for drug discovery. Determining the natural cytotoxic effects resulting from test compounds is an essential research activity. A CellTox Green Cytotoxicity Assay to monitor cytotoxicity in real time of continues cell culture during 40 hours of the compound treatment was used to screen Tox21 10K library compounds in HepG2 cells. CellTox Green Cytotoxicity Assay is a nonlytic, homogeneous, biofluorescent method to measure cytotoxicity in cell culture after experimental manipulation. The assay system uses a proprietary asymmetric cyanine dye that is excluded from viable cells but preferentially stains the dead cell's DNA. […] Viable cells produce no appreciable increases in fluorescence. Therefore, the fluorescence signal produced by the binding interaction with dead cell DNA is proportional to cytotoxicity.
The mixture of HepG2 cell suspension and reagents were dispensed at 600cells/6 ul/well in 1536-well tissue culture treated black solid bottom plates using a Multidrop dispenser. After the assay plates were incubated at a 37 C/5% CO2 incubator for 5 hours, 23 nL of compounds dissolved in DMSO, positive and negative controls was transferred to the assay plate by a pintool work station. The plates were incubated at 37 C for 40 hours. The fluorescence intensity were measured at 0h, 8h, 16h, 24h, 32h and 40h time points using ViewLux plate reader during compound treatment.

| SMILES | cytotoxicity increase | Potency |
| --- | --- | --- |
| N[C@@H](COP(=O)(O)O)C(=O)O | -0.277% [at 15.8 µM] | – |
| CC(C)C(=O)OCc1cccc(OC(=O)[C@@H]2N3C(=O)[C@@H](NC(=O)Cc4ccccc4)[C@H]3SC2(C)C)c1 | – | inactive |
| CCCOC(=O)C(C)O (stereo not given) | – | inactive |
| O=C(OCC1(COC(=O)c2cccnc2)CCCC(COC(=O)c2cccnc2)(COC(=O)c2cccnc2)C1O)c1cccnc1 | – | inactive |
| CCCCCCCCCC(C)=O | – | inactive |
| O=C(CS(=O)Cc1ccco1)NC/C=C\COc1cc(CN2CCCCC2)ccn1 (stereo not given) | – | inactive |
| CCCCC(CC)COCCO (stereo not given) | – | inactive |
| COc1ccc(S(=O)(=O)N2c3ccc(Cl)cc3[C@@](O)(c3ccccc3Cl)[C@H]2C(=O)N2CCC[C@@H]2C(N)=O)cc1OC | – | inactive |
| Nc1ccc(S(=O)(=O)Nc2ccc(Cl)nn2)cc1 | – | inactive |
| CCCCOCCOC(=O)COc1nc(Cl)c(Cl)cc1Cl | – | inactive |
| C[C@H](CCC(=O)O)[C@H]1CC[C@H]2[C@@H]3C(=O)C[C@@H]4CC(=O)CC[C@]4(C)[C@H]3CC(=O)[C@]12C | – | inactive |
| Cc1cc(NC(=O)C2=C(O)c3ccccc3S(=O)(=O)N2C)no1 | – | inactive |
| COc1cc(NS(=O)(=O)c2ccc(N)cc2)nc(OC)n1 | – | inactive |
| CC(C)c1ccc2cc(C(C)C)ccc2c1 | – | inactive |
| COc1ccc2nc(SCc3ncc(C)c(OC)c3C)[nH]c2c1 | – | inactive |
| C[C@@H](O)[C@H]1C(=O)N2C(C(=O)O)=C(SCCN=CN)C[C@H]12 | – | inactive |
| CCOC(=O)/C=C/c1ccccc1 | – | inactive |
| CC(=O)c1ccc2c(c1)Cc1ccccc1-2 | – | inactive |
| CC(C)C(=O)OCCc1ccccc1 | – | inactive |
| CCN(CC)CC(=O)Nc1c(C)cccc1C | – | inactive |

| SMILES | cytotoxicity increase | Potency |
| --- | --- | --- |
| O=C(OCC(COC(=O)c1cccnc1)(COC(=O)c1cccnc1)COC(=O)c1cccnc1)c1cccnc1 | – | inactive |
| CCOC(=O)c1ccc(OC(=O)CCCCCN=C(N)N)cc1 | – | inactive |
| O=S(=O)(O)CCN1CCN(CCO)CC1 | – | inactive |
| NC(CO)C(=O)NNCc1ccc(O)c(O)c1O (stereo not given) | – | inactive |
| CCOC(=O)[C@H](CCc1ccccc1)N[C@@H](C)C(=O)N1C(=O)N(C)C[C@H]1C(=O)O | – | inactive |
| COCCOCCOCCOCCOCCO | – | inactive |
| Cc1ccc2c(c1)OCC(=O)CO2 | – | inactive |
| CCNC(=O)C1CC(C)CCC1C(C)C (stereo not given) | – | inactive |
| O=S(O)(O)=S | -1.37% [at 6.97 µM] | – |
| O=C(CCN1CCN(CCO)CC1)N1c2ccccc2Sc2ccc(C(F)(F)F)cc21 | – | inactive |
| CCCCNC1CC(C)(C)NC(C)(C)C1 | – | inactive |
| O=C1O[C@@H]2[C@@H](O)[C@H](O)O[C@@H]2[C@H]1O | – | inactive |
| Oc1ccccc1-c1nnco1 | – | inactive |
| Cc1cccc(OCC(O)CNC(C)(C)C)c1C (stereo not given) | – | inactive |
| O=C(c1ccc(O)cc1)c1ccc(O)c(O)c1O | – | inactive |
| CN(C)C(=O)CNC(=O)Cc1ccccc1 | – | inactive |
| C#CC(C)N(C)C(=O)Nc1ccc(Cl)cc1 (stereo not given) | – | inactive |
| CCCC(=O)C(C)=O | – | inactive |
| CC(=O)CCCCn1c(=O)c2c(ncn2C)n(C)c1=O | – | inactive |
| C=Cc1ccccn1 | – | inactive |
